According to PubChem BioAssay:
Inconclusive results are not listed. Activity calls are given as the source filed them.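 Rule for the calls, unless noted: active = compounds that lower viability of the colon cancer cells in the luminescence readout, with no numeric limit stated; inactive = the rest.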

How the values were obtained:
[1] = stimulators of insulin release from INS-1E, primary screen, cell-based, 5 mM glucose, NPC library (AID 1117329;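 active = compound raises insulin release from rat beta cells at 5 mM glucose, no numeric limit stated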); settings: rat INS-1E insulin secretion, at 10 µM, stronger effect = higher value
[2] = growth inhibition of GSK3B-pretreated HCT116 cells – cell-based, CellTiter-Glo, 0.2 to 20 µM (AID 1117336;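 active = compounds lowering colon cancer cell viability after pretreatment blocking the GSK3B kinase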); settings: HCT116 viability after GSK3B inhibitor, at 20 µM, stronger effect = higher value
[3] = inhibition of endothelial tube formation, primary screen, imaging, VEGF stimulated, CD31 staining, tube area, NPC library (AID 1117340;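 active = compound that reduces growth-factor-driven endothelial tube area in a mixed cell culture, no cutoff stated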); settings: VEGF-stimulated ADSC/ECFC co-culture, at 10 µM, stronger effect = higher value
[4] = glucagon-like peptide 1 release enhancers, primary assay, NCI-H716 cell line, NPC library (AID 1117341;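 active = compound raises GLP1 secretion from the human gut endocrine cells, with no numeric limit stated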); settings: NCI-H716 cells, at 10 µM, stronger effect = higher value
[5] = HCT116 colon cancer cell growth inhibition, primary screen, CellTiter-Glo luminescence, NPC library (AID 1117342;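 active = compounds that lower survival of HCT116 colon cancer cells in the luminescence readout, no numeric limit stated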); settings: at 20 µM (top of the series)
[6] = CellTiter-Glo luminescent readout of SW480 viability loss, NPC library primary (AID 1117343); settings: CellTiter-Glo luminescence; at 20 µM (top of the series)
[7] = decreased DLD-1 cellular survival, CellTiter-Glo luminescent readout, NPC compound collection, primary HTS (AID 1117346;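 active = compounds that lower survival of DLD-1 colon cancer cells in the luminescence readout, no cutoff given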); settings: DLD-1 viability, CellTiter-Glo luminescence; at 20 µM (top of the series)
[8] = target: 6-phosphogluconate dehydrogenase, decarboxylating (Homo sapiens) (UniProt P52209); assay: 6PGD enzyme inhibitors, primary screen, biochemical, human, recombinant enzyme, NADPH absorbance (AID 1159550;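 active = at least 20% inhibition of 6-phosphogluconate dehydrogenase activity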); settings: recombinant 6PGD, NADPH absorbance 341 nm; at 10 µM; stronger effect = higher value
Chain of 6-phosphogluconate dehydrogenase, decarboxylating (Homo sapiens) (P52209 whole entry, looked up): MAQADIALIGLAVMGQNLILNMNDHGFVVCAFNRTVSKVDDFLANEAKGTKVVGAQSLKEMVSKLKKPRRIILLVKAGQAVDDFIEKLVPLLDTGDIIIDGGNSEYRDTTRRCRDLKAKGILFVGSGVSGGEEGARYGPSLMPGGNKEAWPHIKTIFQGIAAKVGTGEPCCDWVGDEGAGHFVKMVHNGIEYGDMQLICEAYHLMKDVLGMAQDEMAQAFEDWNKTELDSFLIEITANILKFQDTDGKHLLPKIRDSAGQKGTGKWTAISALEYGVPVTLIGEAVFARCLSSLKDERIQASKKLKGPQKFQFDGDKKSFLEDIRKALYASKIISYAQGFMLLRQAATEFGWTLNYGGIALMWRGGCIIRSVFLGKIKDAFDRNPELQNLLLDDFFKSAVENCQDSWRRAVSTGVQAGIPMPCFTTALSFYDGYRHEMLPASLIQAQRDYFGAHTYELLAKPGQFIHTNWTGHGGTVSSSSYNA

[9] = differential killing of epithelial or mesenchymal cells, primary screen, imaging, PC-3E GFP, TEM4-18 mCherry, co-culture (AID 1345086;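 active = compounds killing one labelled cell type while sparing the other, by normalised counts and ratio limits, not self-fluorescent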;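 for all read-outs here: cells exposed to compound for 72 h before imaging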;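 for red/green cell ratio (normalised): normalised mesenchymal count divided by normalised epithelial count so high means epithelial killing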); settings: imaging cell counts, at 1 µM; for red/green cell ratio (normalised): actives lie on both sides, counts scaled to control wells, 1 = unselective
[10] = tested on: Aerobactin synthetase IucA (Klebsiella pneumoniae); assay: IucA aerobactin synthetase inhibitors, biochemical, Tocris library, absorbance (AID 1345561; call rule not given here;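 note: 100% = enzyme without compound and 0% = no enzyme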); settings: purified IucA enzyme assay, absorbance (OD) read-out; stronger effect = lower value;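 tested at 8 µM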
[11] = growth inhibition of DIPG glioma cells, dose response, cell-based, SU-DIPG-XVII, MIPE5.0, CellTiter-Glo, qHTS (AID 1347060; cut-off not given, nearly all actives have AC50 up to about 26 µM); settings: SU-DIPG-XVII viability, CellTiter-Glo ATP luminescence
[12] = growth inhibition of DIPG glioma cells, dose response, cell-based, SU-DIPG-XIII, MIPE4.0, CellTiter-Glo, qHTS (AID 1347061; cut-off not given, nearly all actives have AC50 up to about 37 µM;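 note: cells exposed to compound for 48 hours before readout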); settings: SU-DIPG-XIII viability, CellTiter-Glo ATP luminescence
[13] = growth inhibition of DIPG glioma cells, dose response, cell-based, SU-DIPG-IV, MIPE4.0, CellTiter-Glo, qHTS (AID 1347063; cut-off not given, nearly all actives have AC50 up to about 30 µM;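 note: compound exposure lasted 48 hours before the viability readout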); settings: SU-DIPG-IV viability, CellTiter-Glo ATP luminescence
[14] = growth inhibition of DIPG glioma cells, dose response, cell-based, SU-DIPG-XIII, MIPE5.0, CellTiter-Glo, qHTS (AID 1347064; cut-off not given, nearly all actives have AC50 up to about 23 µM); settings: SU-DIPG-XIII viability, CellTiter-Glo ATP luminescence
[15] = measured here: epithelial PC-3E GFP cell survival
[16] = measured here: mesenchymal TEM4-18 mCherry cell survival

| SMILES | insulin secretion stimulation [1] | viability decrease [2] | tube area decrease [3] | GLP1 secretion stimulation [4] | inhibition of viability [5] | viability decrease (inhibition) [6] | viability decrease (inhibition) [7] | inhibition [8] | red/green cell ratio (normalised) [9] | normalised cell number [9, 15] | normalised cell number [9, 16] | remaining activity [10] | outcome [11] | outcome [12] | outcome [13] | outcome [14] |
| --- | --- | --- | --- | --- | --- | --- | --- | --- | --- | --- | --- | --- | --- | --- | --- | --- |
| Cc1ccccc1OCC(O)CO (configuration not stated) | -1.2% (inactive) | -10.2% (inactive) | -4.1% (inactive) | -0.8% (inactive) | -20.4% (inactive) | 0.7% (inactive) | -25.4% (inactive) | 7.3% (inactive) | 1.04 (inactive) | 1.05 | 1.1 | – | – | – | – | – |
| O=c1ccc2ccccc2o1 | -1.8% (inactive) | 3.65% (inactive) | -29.2% (inactive) | 2.9% (inactive) | 12.6% (inactive) | 19.6% (inactive) | 6% (inactive) | -18.6% (inactive) | 1.12 (inactive) | 0.98 | 1.1 | – | – | – | – | – |
| NC(N)=NCCN1CCCCCCC1 | -1.2% (inactive) | 1.25% (inactive) | 3.7% (inactive) | -0.1% (inactive) | 30% (inactive) | -11.2% (inactive) | 23.4% (inactive) | 10.5% (inactive) | 1.06 (inactive) | 1.17 | 1.23 | – | – | – | – | – |
| CN1Cc2c(N)cccc2C(c2ccccc2)C1 (configuration not stated) | 6.6% (inactive) | -9.2% (inactive) | 3.2% (inactive) | 0.3% (inactive) | 10% (inactive) | 25.6% (inactive) | 4.2% (inactive) | 5.71% (inactive) | 0.78 (inactive) | 1.16 | 0.9 | – | – | – | – | – |
| COc1ccc(C(=O)c2ccccc2)c(O)c1 | -2.9% (inactive) | -5.25% (inactive) | 6.3% (inactive) | 0.5% (inactive) | 14.4% (inactive) | 3.3% (inactive) | -0.05% (inactive) | -7.36% (inactive) | 0.94 (inactive) | 1.15 | 1.08 | – | – | – | – | – |
| NCCS | 2.9% (inactive) | -8.4% (inactive) | -3.5% (inactive) | -3.8% (inactive) | 2.53% (inactive) | -332% (inactive) | -14.1% (inactive) | -14% (inactive) | 1.27 (inactive) | 0.91 | 1.16 | – | – | – | – | – |
| CCN(CCCc1ccccc1)CCCc1ccccc1 | 7.3% (inactive) | -119% (inactive) | 5.4% (inactive) | 2.7% (inactive) | 41.4% (inactive) | 44% (inactive) | 60.1% (active) | 7.45% (inactive) | 0.99 (inactive) | 1.13 | 1.12 | – | – | – | – | – |
| CC(=O)Nc1c(I)cc(I)c(C(=O)O)c1I | 0.6% (inactive) | -43.4% (inactive) | 34.2% (inactive) | 0.7% (inactive) | 4.5% (inactive) | -4.3% (inactive) | 0.1% (inactive) | -3.44% (inactive) | 0.94 (inactive) | 1.19 | 1.12 | – | – | – | – | – |
| Nc1ccc(S(=O)(=O)Nc2nccs2)cc1 | -1.1% (inactive) | -5.95% (inactive) | 18.7% (inactive) | -3.5% (inactive) | -3.5% (inactive) | 52.4% (active) | 12% (inactive) | 2.97% (inactive) | 1.36 (inactive) | 0.91 | 1.24 | – | – | – | – | – |
| CN1CCC(=C2c3ccccc3Sc3ccccc32)CC1 | 28.8% (active) | 77.2% (active) | 51.9% (active) | -3.3% (inactive) | 36.4% (inactive) | 80.2% (active) | 23.6% (inactive) | 13.2% (inactive) | 1.08 (inactive) | 1.03 | 1.11 | – | – | – | – | – |
| CCCCC1(COC(=O)CCC(=O)O)C(=O)N(c2ccccc2)N(c2ccccc2)C1=O | 2.3% (inactive) | 10.8% (inactive) | -1.7% (inactive) | -1.7% (inactive) | 0.4% (inactive) | -17.1% (inactive) | 9.4% (inactive) | -3.37% (inactive) | 0.91 (inactive) | 0.96 | 0.87 | – | – | – | – | – |
| O=C1OCCN1/N=C/c1ccc([N+](=O)[O-])o1 | -3% (inactive) | 24.6% (inactive) | -8.5% (inactive) | 5.7% (inactive) | 12.3% (inactive) | 74.9% (active) | 25.6% (inactive) | 12.5% (inactive) | 1.17 (inactive) | 0.95 | 1.11 | – | – | – | – | – |
| CC(=O)NCCCCCC(=O)O | 1.2% (inactive) | -17.4% (inactive) | -4.2% (inactive) | -0.1% (inactive) | -1.55% (inactive) | 24.9% (inactive) | -11.9% (inactive) | -3.52% (inactive) | 0.96 (inactive) | 0.98 | 0.95 | – | – | – | – | – |
| Cc1nnc(SCC2=C(C(=O)O)N3C(=O)[C@@H](NC(=O)Cn4cnnn4)[C@H]3SC2)s1 | -1.7% (inactive) | 3.2% (inactive) | 10.5% (inactive) | 2.7% (inactive) | 1.2% (inactive) | 4.8% (inactive) | -22.3% (inactive) | 1.44% (inactive) | 0.96 (inactive) | 1.16 | 1.12 | – | – | – | – | – |
| Cc1ccsc1/C=C/C1=NCCCN1C | 0.2% (inactive) | -25.2% (inactive) | -9.8% (inactive) | -0.1% (inactive) | 39.5% (inactive) | 90.9% (active) | 87.6% (active) | 5.11% (inactive) | 1.28 (inactive) | 1.08 | 1.38 | – | – | – | – | – |
| O=C(CCCN1CCN(c2ccccn2)CC1)c1ccc(F)cc1 | 7.45% (inactive) | 31.5% (inactive) | -12.3% (inactive) | -0.3% (inactive) | 51% (active) | 11.4% (inactive) | 20.2% (inactive) | 1.29% (inactive) | 1.1 (inactive) | 1.11 | 1.22 | – | – | – | – | – |
| C[N+]1(CCCCC[N+]2(C)CCCC2)CCCC1 | 2.5% (inactive) | -7% (inactive) | -11.3% (inactive) | -1.6% (inactive) | -2.5% (inactive) | -8.4% (inactive) | 6.3% (inactive) | 10.2% (inactive) | 0.92 (inactive) | 1.09 | 1 | – | – | – | – | – |
| CCN(CC)CCOC(=O)C(c1ccccc1)C1CCCCC1 (configuration not stated) | 18.2% (inactive) | -99.4% (inactive) | 14.5% (inactive) | 2.9% (inactive) | 25% (inactive) | 36.2% (inactive) | 48.4% (inactive) | 9.92% (inactive) | 0.94 (inactive) | 0.95 | 0.89 | – | – | – | – | – |
| CCN(CC)CCNC(=O)c1cc(Br)c(N)cc1OC | -0.6% (inactive) | -24.9% (inactive) | 15.9% (inactive) | 0.5% (inactive) | -0.17% (inactive) | -9.9% (inactive) | -34.1% (inactive) | 12.4% (inactive) | 0.92 (inactive) | 0.97 | 0.89 | – | – | – | – | – |
| CC(=O)OCC1=C(C(=O)O)N2C(=O)[C@@H](NC(=O)Cc3cccs3)[C@H]2SC1 | 3.6% (inactive) | 33.1% (inactive) | -3.9% (inactive) | 2.4% (inactive) | 2.9% (inactive) | -15.1% (inactive) | -1% (inactive) | 4.29% (inactive) | 1.02 (inactive) | 1.21 | 1.23 | – | – | – | – | – |
| CCCCOc1ccc(OCCCN2CCOCC2)cc1 | 0.6% (inactive) | -10.8% (inactive) | 15.4% (inactive) | -1.7% (inactive) | 24.8% (inactive) | 46.8% (inactive) | 22.7% (inactive) | -17.9% (inactive) | 0.85 (inactive) | 1.15 | 0.98 | – | – | – | – | – |
| NC[C@H]1O[C@H](O[C@H]2[C@H](O)[C@@H](O[C@H]3O[C@H](CO)[C@@H](O)[C@H](N)[C@H]3O)[C@H](N)C[C@@H]2N)[C@H](N)[C@@H](O)[C@@H]1O | -0.7% (inactive) | -7.8% (inactive) | -8.4% (inactive) | 1.5% (inactive) | 9.9% (inactive) | 6.5% (inactive) | -1.7% (inactive) | 5.79% (inactive) | 1.19 (inactive) | 1.1 | 1.31 | – | – | – | – | – |
| C=CCc1ccccc1OCC(O)CNC(C)C (configuration not stated) | 2.2% (inactive) | -6.8% (inactive) | -1.1% (inactive) | 1.4% (inactive) | 34.3% (inactive) | 27.3% (inactive) | 12% (inactive) | -12.3% (inactive) | 1 (inactive) | 1.2 | 1.2 | – | – | – | – | – |
| COC(=O)N/N=C/c1c[n+]([O-])c2ccccc2[n+]1[O-] | 1.9% (inactive) | 18.7% (inactive) | 22.2% (inactive) | 5.7% (inactive) | -3% (inactive) | -10.2% (inactive) | -4.9% (inactive) | 11.2% (inactive) | 0.65 (inactive) | 1.24 | 0.81 | – | – | – | – | – |
| CCCCOC(=O)c1ccc(N)cc1 | 0.4% (inactive) | 27.7% (inactive) | 20.7% (inactive) | 0.1% (inactive) | -21.1% (inactive) | 118% (active) | 59.9% (active) | -3.52% (inactive) | 1.07 (inactive) | 0.97 | 1.04 | – | – | – | – | – |
| Cc1cc(C(C)(C)C)c(O)c(C)c1CC1=NCCN1 | 2.1% (inactive) | 5.6% (inactive) | -3.7% (inactive) | 4.3% (inactive) | 20.6% (inactive) | -4.2% (inactive) | -0.8% (inactive) | 6.36% (inactive) | 0.88 (inactive) | 1.08 | 0.96 | 99.4% (inactive) | inactive | inactive | inactive | inactive |
| CCCCCCCCNC(C)C(O)c1ccc(SC(C)C)cc1 (configuration not stated) | -0.1% (inactive) | 101% (active) | 45.2% (active) | 38.4% (active) | 102% (active) | 142% (active) | 103% (active) | 12% (inactive) | 1.4 (inactive) | 0.68 | 0.96 | – | – | – | – | – |
